# “And” between values parts separate entries of the source, which are not always exact repeats. Equal entries are not always repeated. Results filed as inconclusive are left out. Where a call stands in place of a potency, no number is given. The source made the active and inactive calls. Calls come from the whole dose curve; as a rule, active = well fitted inhibition curve with a large enough effect; inconclusive = small, poorly fitted or top-dose-only effect; inactive = no such curve, though single readings can be large or run the other way.
# Test: Primary qHTS for inhibitors of nuclear receptor binding SET domain protein 2 (NSD2) in an RCH-ACV wild type WT cells (2C) (AID 1645877); note: nearly all actives have a fitted effect of over 70% in size
# Settings: RCH-ACV (leukaemia line) NSD2 WT (2C) viability, CellTiter-Glo, 72 h; series mostly up to 44.9 µM
# Potency is the fitted concentration of half-maximal effect.
row,Compound,Potency
1,COc1ccc(/C=C/C(=O)Nc2ccccc2C(=O)O)cc1OC,inactive
2,CC(C)(C)c1nnc(NS(=O)(=O)c2ccc(N)cc2)s1,inactive
3,CC1(C)[C@@H](O[C@H]2O[C@H](C(=O)O)[C@@H](O)[C@H](O)[C@H]2O[C@@H]2O[C@H](C(=O)O)[C@@H](O)[C@H](O)[C@H]2O)CC[C@]2(C)[C@H]3C(=O)C=C4[C@@H]5C[C@@](C)(C(=O)O)CC[C@]5(C)CC[C@@]4(C)[C@]3(C)CC[C@@H]12,inactive
4,Nc1ncnc2c1c(I)cn2[C@@H]1C[C@H](N)[C@@H](O)[C@H]1O,23.1 µM (active)
5,COc1cc(CNC(=O)CCCC/C=C/C(C)C)ccc1O,7.28 µM (active) and 4.17 µM (active)
6,Nc1nc2ccc([N+](=O)[O-])cc2s1,19.3 µM (active)
7,CCNc1nc2c(ncn2[C@H]2C[C@H](O)[C@@H](CO)O2)c(=O)[nH]1,inactive
8,CS(=O)(=O)c1ccc(-n2nc(C(F)(F)F)cc2-c2ccc(F)cc2)cc1,inactive
9,O=C(Nc1ccc2[nH]ncc2c1)C1CCC1,inactive
10,Cc1ccc(O)c(-n2nc3ccccc3n2)c1,inactive
11,COC(=O)C1=C(C)NC(C)=C(C(=O)OCC(C)=O)C1c1ccccc1[N+](=O)[O-] (centres undefined),11.9 µM (active)
12,CC(C(=O)O)c1ccc2c(c1)[nH]c1ccc(Cl)cc12 (centres undefined),inactive
13,C[N+]1(C)[C@@H]2CC(OC(=O)[C@H](CO)c3ccccc3)C[C@H]1[C@@H]1O[C@@H]12 (some centres undefined),inactive
14,CC1(C)S[C@@H]2[C@H](NC(=O)[C@H](NC(=O)N3CCN(S(C)(=O)=O)C3=O)c3ccccc3)C(=O)N2[C@H]1C(=O)O,inactive

# Source: PubChem BioAssay (NCATS)
